This is a sample that favours compounds with a hit; in the whole collection about 14% have one here.
USP28 block: inhibitors of human USP28 deubiquitinase | Ubiquitin carboxyl-terminal hydrolase 28 (Homo sapiens), Q96RU2 | purified USP28, Ub-rhodamine cleavage fluorescence, 30 min | inhibition, % at 25 µM | actives 3% (n = 47,000) | AID 1645857, 2021
USP10 inh: inhibitors of human USP10 deubiquitinase; Ubiquitin carboxyl-terminal hydrolase 10 (Homo sapiens), Q14694; purified USP10, Ub-rhodamine fluorescence, 60 min; inhibition, % at 20 µM; actives 1.1% (n = 47,000)
Target sequence (Q14694 whole entry, looked up): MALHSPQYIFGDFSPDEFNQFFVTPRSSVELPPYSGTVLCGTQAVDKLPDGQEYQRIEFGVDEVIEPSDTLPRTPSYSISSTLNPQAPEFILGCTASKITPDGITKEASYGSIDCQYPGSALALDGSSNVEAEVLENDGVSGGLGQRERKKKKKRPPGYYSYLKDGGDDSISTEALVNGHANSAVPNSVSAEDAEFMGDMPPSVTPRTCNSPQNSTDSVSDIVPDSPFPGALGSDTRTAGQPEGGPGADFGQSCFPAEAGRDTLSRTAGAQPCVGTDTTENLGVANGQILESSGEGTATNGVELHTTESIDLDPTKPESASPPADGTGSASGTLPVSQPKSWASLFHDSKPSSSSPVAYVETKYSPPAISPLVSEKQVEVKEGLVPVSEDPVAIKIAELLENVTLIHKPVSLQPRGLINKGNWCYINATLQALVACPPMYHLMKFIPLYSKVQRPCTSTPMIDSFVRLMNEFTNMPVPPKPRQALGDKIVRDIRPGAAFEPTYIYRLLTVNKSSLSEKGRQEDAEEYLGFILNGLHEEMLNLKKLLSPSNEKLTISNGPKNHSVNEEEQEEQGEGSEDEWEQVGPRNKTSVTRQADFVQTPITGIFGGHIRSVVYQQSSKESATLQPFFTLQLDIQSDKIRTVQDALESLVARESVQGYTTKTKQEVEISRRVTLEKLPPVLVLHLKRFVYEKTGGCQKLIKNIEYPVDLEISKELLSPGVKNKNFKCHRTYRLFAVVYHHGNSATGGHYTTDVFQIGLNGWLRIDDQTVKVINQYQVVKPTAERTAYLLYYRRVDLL
USP8 inh: inhibitors of human USP8 deubiquitinase; Ubiquitin carboxyl-terminal hydrolase 8 (Homo sapiens), P40818; actives 4.2% (n = 47,000); AID 1645853, 2021; purified USP8, Ub-rhodamine cleavage fluorescence, 30 min; inhibition, % at 20 µM
USP17 inh: inhibitors of human USP17 deubiquitinase; Ubiquitin carboxyl-terminal hydrolase 17-like protein 5 (Homo sapiens), A8MUK1; purified USP17, Ub-rhodamine cleavage fluorescence, 3 h; inhibition, % at 50 µM; actives 6.5% (n = 47,000)
USP30 block: inhibitors of human USP30 deubiquitinase | inhibition, % at 25 µM | Ubiquitin carboxyl-terminal hydrolase 30 (Homo sapiens), Q70CQ3 | actives 5.3% (n = 47,000) | purified USP30, Ub-rhodamine cleavage fluorescence
* hit, by the source's call; nt = no result shown. Rule as the data show it: active = inhibition above about 30%; inactive = the rest.

SMILES	USP28 block	USP10 inh	USP8 inh	USP17 inh	USP30 block
COc1ccc(-c2cc(C(=O)NCC(c3ccc(C)cc3)N3CCCC3)no2)cc1 (configuration not stated)	-27	-10	-1	-31	-99
Cn1cc2c(n1)C(C(=O)NCCc1c[nH]c3ccc(F)cc13)CNC2 (configuration not stated)	-15	-2	-1	-39	-16
O=C1/C(=C/c2ccc(F)cc2)Cc2ccccc21	3	10	6	2	18
Cc1nc(N2CCC(C)CC2)ncc1-c1cc(=O)[nH]c(N2c3ccccc3CC2C)n1 (configuration not stated)	-5	4	44*	12	-37
Cc1ccc2nc(CCc3ccc(NS(=O)(=O)c4ccc(F)c(F)c4)cc3)[nH]c2c1	31*	9	9	1	3
Cn1ccc2c(cc(C(=O)NC3CCN(Cc4ccccc4)CC3)n2C)c1=O	32*	-5	-7	-31	-35
CC1CCCC(C)N1CCCNC(=O)c1ccc2c(c1)NC(=O)C1CCCN21 (configuration not stated)	-110	-7	-13	-110	-499
COc1ccc(CCNS(=O)(=O)c2ccc(F)c(C(=O)Nc3ccc(Cl)cc3C(F)(F)F)c2)cc1OC	7	10	23	71*	61*
CNC(=O)c1c2n(c3ncccc13)CCN(S(=O)(=O)c1ccc(C(C)(C)C)cc1)C2	-16	-2	0	-24	-32
COc1cc(C(=O)Nc2ccc(-c3csc(C)n3)cc2)cc(OC)c1OC	78*	-1	9	-9	-32
Cc1cccc(NC(=O)N2CCC3(CC2)C(=O)Nc2ccccc23)c1	6	-1	-17	-5	15
COc1cccc(/C=C/C(=O)Nc2ccc(C)c(Cl)c2)c1	65*	11	32*	26	40*
COc1cccc2cc(C(=O)N3CCc4nc(NC(=O)C5CCCO5)sc4C3)oc12 (configuration not stated)	14	-5	-22	34*	-8
COc1ccc(-n2nnc(C(=O)N3CCN(c4ccccc4Cl)CC3)n2)cc1	33*	10	13	23	33*
COc1ccc(S(=O)(=O)NCCc2ccc3c(c2)CCCN3C)cc1	nt	-4	-26	2	nt
Cc1ccc(-c2csc(-n3ncc(C(=O)N4CCN(C(=O)Nc5cccc6ccccc56)C(C)C4)c3C(C)C)n2)cc1 (configuration not stated)	27	-18	80*	63*	-53
Cc1ccc(-c2ccccc2CC2CN(S(C)(=O)=O)CCNC2=O)c(C)c1 (configuration not stated)	-4	-2	2	-3	7
NCC(=O)N[C@H]1C[C@H]2CN(Cc3ccccc3)c3ccccc3CN2C1	-39	-2	-18	-57	-183
Cc1ccc(CNc2nc(Nc3ccc(C)cc3)c3cnn(C)c3n2)cc1	0	14	1	8	4
O=C(CCCc1c[nH]c2ccccc12)N1CCN(S(=O)(=O)c2ccc(F)cc2)CC1	14	4	5	11	41*
CCOC(=O)N1C[C@H](C(=O)NC)[C@H]2c3ccccc3N(CC(=O)N(C)C)C(=O)[C@]21C	-6	1	0	2	0
COc1ccc(-c2cc(C(F)(F)F)nc(-n3cc([N+](=O)[O-])cn3)n2)cc1	7	0	9	14	-8
COCCn1cnc2c(-c3ccccc3)cn(CC(=O)NC3CCCC3)c2c1=O	6	-2	3	9	16
COc1ccccc1C(=O)Nc1nc2ccccc2n1CCOc1ccccc1	nt	2	2	-31	nt
CN1[C@@H](CCC(=O)N2CCOCC2)CNC(=O)[C@@H]2[C@H]1CCN2Cc1ccc(F)cc1	18	0	43*	-72	1
SMILES	USP28 block	USP10 inh	USP8 inh	USP17 inh	USP30 block
CCCCCN1Cc2cc(Cl)ccc2OCC1=O	17	2	-2	5	9
CCc1noc(-c2ccn3c(CC(=O)Nc4ccccc4C)nnc3c2)n1	1	18	76*	25	12
O=C(Nc1ccccc1)Nc1ccc(F)c(-c2nnc(-c3ccccc3)o2)c1	-5	27	25	2	1
CC(=O)N1CCOc2cc(S(=O)(=O)N3CCCC3c3cc(C)on3)ccc21 (configuration not stated)	24	-1	-34	-10	-1
CNC(=O)N1C[C@H]2N(c3ncccn3)CCC[C@@]2(C(=O)NCC2CC2)C1	4	0	-6	-2	8
CCC(=O)N1CC(C(=O)Nc2ccc(F)cc2)C2(CCOCC2)C1 (configuration not stated)	-13	0	-5	-7	-15
COc1ccc(CC(=O)Nc2cc(S(=O)(=O)Nc3ccccc3F)ccc2Cl)cc1	24	17	-11	10	14
Cc1cccc(C(=O)N2CCN(c3nc(-c4ccc(Cl)cc4)no3)CC2)c1	18	2	9	13	40*
O=c1cc(C2CCN(Cc3cccc(F)c3)CC2)nc(-c2cccnc2)[nH]1	-4	-1	8	5	-2
Cc1ccc(C)c(CN2C(=O)c3ccccc3S(=O)c3ccc(C(=O)NCCc4ccccc4)cc32)c1 (configuration not stated)	27	8	19	9	38*
CC(Nc1ccc(Oc2ccccc2)cc1)C(=O)Nc1ccc2c(c1)OCCO2 (configuration not stated)	17	6	19	-25	0
CC(=O)N1CCCC1c1cc(N2CC3(CCCCC3)OC2=O)nc(C)n1 (configuration not stated)	2	1	-266	-27	0
Cn1c2ccccc2c(=O)c2c(=O)n(Cc3ccco3)c(-c3ccccc3F)nc21	-11	61*	90*	9	-29
COc1ccc(N2CCN(C(=O)c3nnn(-c4ccc(OC)cc4)n3)CC2)cc1	17	6	0	11	36*
Cc1ccc(NC(=O)c2nnn(-c3ccccc3)c2C)c(C)c1	-6	4	5	7	1
CC(C)Cn1c(=O)[nH]c2c(C(=O)N3CCCCC3)snc2c1=O	0	0	-3	-4	-7
Cc1nc(-c2ccccc2)sc1C(=O)Nc1ccc2cc[nH]c2c1	-9	0	-5	14	-9
COc1ccc(C2=Nc3c(-c4ccccc4)c(C)nn3C(c3cccnc3)C2)cc1OC (configuration not stated)	-25	-3	-18	-17	-136
COc1ccc(C(=O)[C@@H]2[C@H](C(=O)OC(c3ccccc3)c3ccccc3)N3c4ccccc4C=CC3[C@@]23C(=O)Nc2ccccc23)cc1 (some centres not stated)	-30	-7	45*	0	-213
Cc1nc2ccn(Cc3ccco3)c(=O)c2cc1C(=O)NCc1cccs1	30*	3	6	5	10
COc1ccccc1NC(=O)c1c(O)c2cccnc2n(-c2ccccc2)c1=O	3	-1	33*	8	14
